# Measured potencies and affinities stand elsewhere. Active and inactive are the calls of the source.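 Rule for the calls: active = fluorescent signal decreased by at least 40%; inconclusive = no clear call, values can overlap the other calls; inactive = the rest, including activity opposite to the expected direction.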
# Assay: inhibition of fibronectin matrix deposition – AH1F cells, Alexa488-fibronectin fluorescence, cherry-pick, set 2, dose response (AID 1117283);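 note: AH1F fibroblasts given Alexa488-labelled fibronectin at 24 nM final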
# Conditions: AH1F fibroblasts, overnight; series mostly up to 35 µM
smiles,measurement,value
C=C1C(=O)O[C@@H]2C[C@@H](C)[C@@H]3C=CC(=O)[C@@]3(C)[C@@H](O)[C@H]12,outcome,inactive

# — PubChem BioAssay AID1117283 (Broad Institute, 2014)
